From PubChem
A selection: hits, their analogues and other compounds. The true share with any hit is near 3.2%.
RE007 growth inh: less growth of the S. pombe RE007 Vpr strain | S. pombe RE007 Vpr strain, BacTiter-Glo ATP luminescence, 24 h | Potency, µM (series often up to 92.2 µM), without a hit: at the top dose activity change, negative = less growth, actives largely listed as inhibitors | actives 0.21% (n = 360,000) | AID 651644; active = well fitted falling curve with a large enough effect; inconclusive = small, poorly fitted or top-dose-only effect; inactive = no such curve, though single readings can be large or run the other way; also: nearly all actives have a fitted effect of over 50% in size
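Fission yeast RE007 carrying one integrated HIV-1 vpr copy, seeded at OD 0.01 in PMG+AL medium with 23 nL pinned compound. Grown 24 h at 30 degrees; viability read by BacTiter-Glo luminescence after 5 min.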
Sm TGR block: inhibitors of Schistosoma mansoni thioredoxin glutathione reductase; Q962Y6; purified TGR, DTNB reduction, TNB absorbance 405 nm; Potency, µM (highest dose often 114 µM), without a hit: top-dose activity change, negative = inhibition, hits mostly inhibitors; actives 3% (n = 360,000); also: nearly all actives have a fitted effect of over 60% in size
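Kinetic colorimetric format: TGR-catalysed, NADPH-driven DTNB reduction monitored via TNB absorbance. Enzyme dispensed at 20 nM; compound exposure 15 min at room temperature before reaction start.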
AMA1-RON2 inh: inhibitors of Plasmodium falciparum AMA1-RON2 interaction. AlphaScreen AMA1-biotinylated RON2 peptide binding. Potency, µM (doses to about 58.2 µM), without a hit: at the highest dose activity change, negative = inhibition, most hits filed as inhibitors. actives 0.2% (n = 360,000);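 also: 0% = vehicle wells and -100% = peptide control; nearly all actives have a fitted effect of over 45% in size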
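AMA1 (3D7) with his tag at 25 nM final met compounds first, then biotinylated RON2 peptide at 25 nM; detection used donor plus acceptor beads, 10 µg/mL apiece, read by AlphaScreen after 30 min at room temperature.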
Tb PYK inh: inhibitors of Trypanosoma brucei pyruvate kinase. Q57TT1. TbPYK enzyme, Kinase-Glo Plus ATP luminescence, 45 min. Potency, µM (highest dose often 76.8 µM), inactives show at the highest dose activity, negative = inhibition, usual class: inhibitors. actives 0.12% (n = 410,000). AID 624173; also: nearly all actives have a fitted effect of over 50% in size
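T. brucei PYK with substrate was exposed to pin-transferred compounds across a concentration series, then started with 130 uM ADP (final). After 45 min at room temperature, Kinase-Glo Plus luminescence was read, normalized and curve-fitted.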
LmPK inhibitor: inhibitors of Leishmania mexicana pyruvate kinase; Q27686; purified LmPK, Kinase-Glo ATP luminescence, 1 h; Potency, µM (highest dose often 57.5 µM), for inactives: top-dose activity change, negative = inhibition, hits mostly inhibitors; actives 0.37% (n = 290,000)
Target sequence (Q27686 whole entry, looked up): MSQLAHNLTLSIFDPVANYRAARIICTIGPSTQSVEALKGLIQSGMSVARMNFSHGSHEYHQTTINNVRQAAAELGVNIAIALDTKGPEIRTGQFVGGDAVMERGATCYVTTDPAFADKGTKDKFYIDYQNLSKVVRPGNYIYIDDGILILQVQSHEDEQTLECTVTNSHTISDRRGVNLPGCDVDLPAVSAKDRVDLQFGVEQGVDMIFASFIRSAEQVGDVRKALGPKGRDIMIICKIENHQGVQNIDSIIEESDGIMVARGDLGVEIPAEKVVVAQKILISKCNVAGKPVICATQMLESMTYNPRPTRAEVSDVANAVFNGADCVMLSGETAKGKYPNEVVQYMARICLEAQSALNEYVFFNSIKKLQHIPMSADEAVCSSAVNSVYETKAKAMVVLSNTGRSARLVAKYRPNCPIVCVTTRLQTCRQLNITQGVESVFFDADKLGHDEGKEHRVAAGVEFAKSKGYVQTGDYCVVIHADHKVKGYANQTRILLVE
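Kinase-Glo luminescence read after 1 h RT reaction of 0.1 nM LmPK with 0.5 mM PEP and 0.1 mM ADP. Activity scaled between uninhibited and enzyme-free controls.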
Active calls of the source: *; ? = inconclusive; . = no result given; ! = a repeat was not active; [ ] = dose if it differs, or a comment. Unless noted, calls follow the shape of the dose curve; as a rule, active = well fitted curve in the direction sought with a large enough effect; inconclusive = small, poorly fitted or top-dose-only effect, or another doubt; inactive = no such curve, though single readings can be large; an effect the other way counts as inactive or inconclusive. Unless noted, % is scaled to controls: 0 for no effect and ±100 for the full control effect; potency is read from the fitted curve at half-maximal effect.

SMILES | RE007 growth inh | Sm TGR block | AMA1-RON2 inh | Tb PYK inh | LmPK inhibitor
COc1ccccc1S(=O)Cc1ccc(C(=O)NCc2ccccc2Cl)o1 (stereo not drawn) | 5% | 16µM* | -4% | -24% | 7%
COc1ccccc1C(=O)NCCNc1nc2cc(C)cc(C)c2cc1C#N | 4% | -12% | -2% | -12% | 2%
Cc1cc(OCCn2cc(C(=O)c3cccs3)c3ccccc32)ccc1Cl | . | 8% | . | -9% | .
CC(C)NC(=O)/C(=C/c1ccco1)c1ccccc1 | -18% | ? | -3% | -10% | -6%
O=C(NCCCN1CCCCC1)C1CCC(=O)N1CCc1ccccc1 (stereo not drawn) | -7% | 21% | 44% | -1% | 1%
CC(C)CC1=C/C(=C/c2ccc(-c3ccccc3)o2)C(=O)O1 | -21% | 13µM* | -9% | -12% | 2%
c1ccc(-c2cn3c(n2)-c2ccccc2C3)cc1 | ? | -1% | -2% | ? | 5.6µM*
Cc1cc(S(=O)(=O)Nc2ccc(-c3ccc(N4CCCCC4)nn3)cc2)c(C)cc1Cl | . | -9% | . | 3% | .
COc1ccccc1N1CCN(c2nc3ccc(C(=O)c4ccccc4)cc3n3c(C)nnc23)CC1 | . | 5% | . | -1%[15.4 µM] | .
O=C(/C=C/c1cccc([N+](=O)[O-])c1)N1CCOCC1 | -11% | -7% | -4%[2.32 µM] | -4% | 0%
Cc1[nH]n(-c2ccccc2)c(=S)c1C=Nc1ccc([N+](=O)[O-])cc1 | 39% | -25% | 6% | 2.8µM* | -26%
O=C(/C=C/c1ccc(Br)o1)Nc1nccs1 | 2% | 3.2µM* | 5% | -3% | -11%
Cn1cnnc1SCC(=O)N1N=C2/C(=C/c3ccco3)CCCC2C1c1ccco1 (stereo not drawn) | 0% | 45µM* | -9% | -16% | 2%
O=C(Cn1ncc(Cl)c(Cl)c1=O)c1ccc(Cl)cc1 | 27% | ? | -1% | 3% | 2%
Cc1ccc(Cn2c(/C=C/c3ccco3)nc3ccccc32)cc1 | 14% | 11µM* | -7% | -25% | -7%
COc1ccc(OC)c(C2=NOC(C(=O)Nc3cc(C)on3)C2)c1 (stereo not drawn) | -1% | 0% | -4% | 2% | 1%
Cc1ccc2cc(C#N)c(N3CCCC3)nc2c1C | -26% | 20µM* | 80% | -3% | -4%
O=C(Nc1ccc2c(c1)OCO2)c1noc2c1CCCC2 | 5µM* | -4% | -7% | -11% | -21%
CCc1nc(OCc2ccco2)c2sc3nc4c(cc3c2n1)COC(C)(C)C4 | -5% | 10µM* | -4% | -26% | -12%
COc1ccc(-c2cc3nc(C)cc(-c4ccc(OC)cc4)n3n2)cc1 | 4% | 0% | 110% | -2% | 6%
CCC(=O)N1CCN(CCN=CC2=C(O)CC(c3ccc(OC)cc3)CC2=O)CC1 (stereo not drawn) | 4% | -19% | 45% | -6% | -8%
COc1ccc(/C=N/Nc2ncccc2[N+](=O)[O-])c(OC)c1 | -9% | 3% | 7% | ? | 25µM*
S=c1nccc(-c2ccc3c(c2)CCO3)[nH]1 | -2% | 35µM* | 75% | -17% | 1%
COc1cccc(F)c1C(C[N+](=O)[O-])c1c(N)n(C)c(=O)n(C)c1=O (stereo not drawn) | 16µM* | -12% | -2% | -1% | 13%
S=c1[nH]nc(COc2ccc(Cl)cc2)n1Cc1ccccc1 | 10% | . | 52% | ? | 2%
O=C(/C=C/c1ccco1)NC(=S)NNC(=O)c1ccco1 | 1% | 40µM* | 15% | -28% | 6%
Cc1ccn2c(c1)nc(=O)c1cc(S(=O)(=O)N3CCCCC3)c(Cl)cc12 | . | -1% | . | 2% | .
Cc1ccccc1Nc1c(-c2ccccn2)nc2c(C)cccn12 | -7% | -1% | 5% | -3% | 2%
